Data published in PubChem BioAssay (NCI).
Compounds without any hit were thinned out: in the full panel of roughly 83,000, 20% have a hit.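 The endpoint reported here, percent growth, reads 100 for growth as untreated, 0 for no net growth and -100 for all cells dead.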 A number with no mark means an inactive call. Calls of active or inactive are those of the source. Rule for the calls: active = growth percent below 10; inactive = the rest.

Tests used:
Test in all cases: NCI-60 one-dose screen, 48 h (100 = growth as untreated, 0 = no growth, -100 = all killed)
Details in all cases: 10 µM unless noted
[1] = test system: NCI-H23 lung
[2] = test system: NCI-H226 lung
[3] = test system: NCI-H322M lung
[4] = test system: HOP-62 NSCLC
[5] = test system: NCI-H460 lung
[6] = test system: HOP-92 NSCLC
[7] = test system: NCI-H522 lung
[8] = test system: A549/ATCC NSCLC
[9] = test system: 786-0 renal
[10] = test system: COLO 205 colon

Structure (SMILES) | growth [1] | growth [2] | growth [3] | growth [4] | growth [5] | growth [6] | growth [7] | growth [8] | growth [9] | growth [10]
COc1cc(-c2nn(-c3ccc(Br)cc3)cc2CO)ccc1O | 95.2% | 105% | 93.8% | 95.4% | 101% | 90.8% | 72.1% | 78.1% | 95.6% | 
C#C[C@@]1(O)[C@@H](CO)O[C@@H](n2cc(F)c3c(N)ncnc32)[C@@H]1O | -30.5% (active) | -62.3% (active) | -2.54% (active) | 17.5% | 0.623% (active) | -15% (active) | -1.45% (active) | -37.9% (active) | -29.5% (active) | 
C=C1C(=O)O[C@H]2[C@H]1CC/C(COC(=O)CCCCCCC(=O)OC/C1=C/CC[C@@]3(C)O[C@H]3[C@H]3OC(=O)C(=C)[C@@H]3CC1)=C\CC[C@@]1(C)O[C@@H]21 | 25.1% | 65.2% | 99.5% | 83.6% | 77.7% | 34% | -81% (active) | 97.2% | 20.9% | 
C=CCn1c(CN2CCN(c3cc4c(cc3F)c(=O)c(C(=O)O)cn4C3CC3)CC2)n[nH]c1=S | 104% | 110% | 88.6% | 99.8% | 108% | 104% | 87.9% | 101% | 95.6% | 
CC1(C)CC[C@]2(c3nnc(-c4ccncc4)o3)CC[C@]3(C)C(=CC[C@@H]4[C@@]5(C)CCC(=O)C(C)(C)[C@@H]5CC[C@]43C)[C@@H]2C1 | 85.6% | 64.9% | 91.3% | 87.6% | 77.9% | 92.2% | 71.2% | 73.7% | 85% | 
O=C1NC(c2ccc(F)cc2)N=C2C(c3ccccc3)=NOC12 (configuration not stated) | 107% | 99.9% | 109% | 96.5% | 112% | 103% | 92.1% | 90.7% | 96.8% | 
COc1ccc2[nH]c(=O)c(/C=C/C(=O)c3ccccc3OC)cc2c1 | 21.3% | 38.9% | 18.3% | 8.67% (active) | 1.79% (active) | -12% (active) | 3.93% (active) | 10.4% | 8.21% (active) | 20.4%
O=C(/C(=C\c1c(-c2ccccc2)[nH]c2ccccc12)S(=O)(=O)c1ccccc1)c1ccccc1 | 47.9% | 53.6% | 67.6% | 64.5% | 37.8% | -4.34% (active) | -12.2% (active) | 44.6% | 68.1% | 
Cc1c(Cl)cccc1NC(=O)c1sc2nc3c(cc2c1N)COCC3 | 36.4% | 76.1% | 60.6% | 24.5% | 15.6% | 36.3% | 17.3% | 45.9% | 25.9% | 
CC(C)Cc1cc(CNC(=O)C2[C@H]3CN(C(=O)c4ccccc4)C[C@@H]23)nn1-c1ccccc1 (some centres not stated) | 96.3% | 94.1% | 95.3% | 83.4% | 102% | 115% | 49.4% | 72.2% | 99.4% | 
CCCCC1=c2c([nH]c3ccc(OC)cc23)=NC2C=CC=NC12 (configuration not stated) | 81.4% | 89.3% | 86.1% | 90.8% | 80.7% | 103% | 83.8% | 103% | 110% | 
COCCc1n(Cc2ccc3ccccc3c2)c2ccccc2[n+]1Cc1ccc2ccccc2c1 | -24.3% (active) | -7.12% (active) | 5.25% (active) | -19.1% (active) | -65.3% (active) | -53.1% (active) | -54.4% (active) | 4.72% (active) | -94.3% (active) | 
COc1ccc(-c2nc(C#N)c(NCC(c3ccco3)N3CCCC3)o2)cc1 (configuration not stated) | 53.7% | 101% | 43.3% | 47.1% | 24.1% | 58.2% | 30.6% | 43.7% | 34% | 
C#C[C@@]1(O)[C@@H](CO)O[C@@H](n2cc(Br)c3c(N)ncnc32)[C@@H]1O | 2.83% (active) | 21.2% | 1.46% (active) | -5.18% (active) | -36% (active) | -27.2% (active) | -30.7% (active) | -51.8% (active) | -48.5% (active) | 
CCCCC(=O)Nc1c(C(=O)Nc2ccccc2)sc2nc3c(cc12)C(OC(=O)CCCC)CCC3 (configuration not stated) | 95.6% | 92.6% | 113% | 101% | 85.9% | 84.4% | 77% | 105% | 84.1% | 
NS(=O)(=O)c1ccc(N2Cc3cc(Cl)ccc3OC3=C2C(=O)N(CC2CCCCC2)C3=O)cc1 | -36.5% (active) | -23.5% (active) | 65.4% | -60.9% (active) | -55.1% (active) | -76.6% (active) | -68.6% (active) | -43.5% (active) | -84.7% (active) | 
CCC[S@](=O)c1ccc2nc(NC(=O)OC)[nH]c2c1 | 98.2% | 89.9% | 98.6% | 84.6% | 99.8% | 96.5% | 70.7% | 75.6% | 94.2% | 
CCOC(=O)c1c(C)nc2c(c1N)/C(=C/c1cccs1)C(=O)N2c1ccc(OC)cc1 | 43.9% | 40.5% | 70.6% | 10.2% | 34.1% | 22% | 29.8% | 34.5% | 5.33% (active) | 63.2%
O=C(Nc1nc2ccc(C(F)(F)F)cc2s1)c1cc(Cl)ccc1O | -12% (active) | 5.73% (active) | 10.6% | 4.72% (active) | 4.41% (active) | -12.3% (active) | -15.1% (active) | 11.3% | 9.95% (active) | -57.3% (active)
Nc1c(C(=O)Nc2cccc3ccccc23)sc2nc3c(cc12)CCCCC3 | 44.8% | 72.7% | 51.3% | 38.9% | 9.6% (active) | 63.2% | 0.413% (active) | 19.3% | 30.5% | 
COc1cc2c(cc1OC)C(Sc1ccc(Cl)cc1)c1c(nc(N)c(C#N)c1N)O2 (configuration not stated) | -20.2% (active) | 16.2% | 42.1% | 63% | -55% (active) | 20.1% | -67.6% (active) | 44.1% | -17.1% (active) | 
O=C1CS/C(=N/c2nnc(-c3ccc(O)cc3)s2)N1 | 90% | 105% | 110% | 83.7% | 107% | 111% | 88.6% | 89.9% | 95% | 97.7%
CCOC(=O)c1c(C)nc2c(c1N)/C(=C/c1cccs1)C(=O)N2Cc1ccccc1 | 74.5% | 77.5% | 91.9% | 68.8% | 67.1% | 60.4% | 58.3% | 77.9% | 52.1% | 
COc1ccc(N(C)c2nc(Cl)nc3ccn(C)c23)cc1 | 27% | 30.3% | 49% | 17.7% | 2.4% (active) | 5.65% (active) | -36% (active) | 10.7% | 12.6% | 
CC(/C=C/c1ccccc1)=N/NC(=O)c1ccncc1 | 98.2% | 104% | 99.7% | 103% | 102% | 77.8% | 92.9% | 93.4% | 103% | 
O=c1c2ccccc2n(CC(O)CN2CCCC2)c2c(Br)cccc12 (configuration not stated) | 131% | 122% | 110% | 100% | 106% | 90.2% | 101% | 87% | 98.8% | 
C(=C\c1cn(-c2ccccc2)nc1-c1ccccc1)/c1nnc(-c2c[nH]c3ccccc23)o1 | 51% | 57.3% | 80.3% | 38.9% | 14.1% | 60.2% | 61.5% | 46.7% | 40.6% | 
COC(=O)/C=C1\SC(=Nc2ccc(C(F)(F)F)cc2)N(CCc2c[nH]c3ccccc23)C1=O | -4.71% (active) | -62.7% (active) | -11% (active) | -64.2% (active) | -47.4% (active) | -48.7% (active) | -65% (active) | 3.32% (active) | -74.1% (active) | -62.9% (active)
